Data as given in PubChem BioAssay (Tox21).
Values joined by “and” are separate entries in the source; they are usually repeats but may differ in a detail not shown here. Equal values may be shown once. Results filed as inconclusive are left out. Entries that show only a call come without a potency. A structure can be active in one record and inactive in another. Active and inactive are the calls of the source. The call rests on the fitted dose curve; in most records, active means well fitted curve in the direction sought with a large enough effect in the repeat runs; inconclusive means weak or mixed curves; inactive means no such curve, though single readings can be large; an effect the other way counts as inactive or inconclusive.

How the values were obtained:
[1] = qHTS RealTime-Glo MT Cell Viability Assay in HEK293 cells - 0 hour (AID 1224880); further: top concentration of the series differs between compounds; nearly all actives have a fitted effect of over 45% in size
Summary of the method: (§1)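 qHTS format; HEK293 cells with NanoLuc/prosubstrate reagent, 37 C/5% CO2 for 5 h pre-dosing; compounds 23 nL in DMSO; luminescence at each time point reflects viable cells.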

[2] = A CellTox Green Cytotoxicity Assay to monitor cytotoxicity in HEK293 cells - 32 hour (AID 1224881); further: nearly all actives have a fitted effect of over 40% in size; further: potency means the concentration at half of the fitted maximal effect
Summary of the method: (§2)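 Each value comes from one timepoint of a single continuous run in which HEK293 cells with CellTox Green were exposed to compound for up to 40 h at 37 C, dye fluorescence rising with cell death.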

[3] = A CellTox Green Cytotoxicity Assay to monitor cytotoxicity in HepG2 cells - 0 hour (AID 1224882); further: nearly all actives have a fitted effect of over 35% in size
Summary of the method: (§3)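 Continuous culture of HepG2 cells with a membrane-impermeant DNA dye; rising fluorescence marks dead cells. Compound exposure lasted up to 40 h at 37 C, with reads every 8 h from 0 h.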

[4] = A CellTox Green Cytotoxicity Assay to monitor cytotoxicity in HepG2 cells - 32 hour (AID 1224883); further: nearly all actives have a fitted effect of over 50% in size; further: potency means the concentration at half of the fitted maximal effect
Summary of the method: as §3

[5] = A CellTox Green Cytotoxicity Assay to monitor cytotoxicity in HEK293 cells - 8 hour (AID 1224884); further: nearly all actives have a fitted effect of over 35% in size; further: potency means the concentration at half of the fitted maximal effect
Summary of the method: as §2

[6] = qHTS RealTime-Glo MT Cell Viability Assay in HepG2 cells - 16 hour (AID 1224885); further: nearly all actives have a fitted effect of over 50% in size; further: potency means the concentration at half of the fitted maximal effect
Summary of the method: (§4)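 HepG2 cells (600/well) were dispensed with RealTime-Glo reagents, incubated 5 h at 37 °C, then treated with compounds in DMSO for up to 40 h. Nonlytic NanoLuc luminescence reflecting viable cells was read at each stated time point.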

[7] = qHTS RealTime-Glo MT Cell Viability Assay in HEK293 cells - 24 hour (AID 1224886); further: nearly all actives have a fitted effect of over 50% in size; further: potency means the concentration at half of the fitted maximal effect
Summary of the method: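 HEK293 cells seeded with NanoLuc/prosubstrate reagent, rested 5 h at 37 C, then dosed and kept at 37 C up to 40 h. Nonlytic real-time luminescence from viable cells read at 0, 8, 16, 24, 32 and 40 h.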

[8] = A CellTox Green Cytotoxicity Assay to monitor cytotoxicity in HEK293 cells - 16 hour (AID 1224888); further: nearly all actives have a fitted effect of over 35% in size; further: potency means the concentration at half of the fitted maximal effect
Summary of the method: as §2

[9] = qHTS RealTime-Glo MT Cell Viability Assay in HepG2 cells - 0 hour (AID 1224889); further: nearly all actives have a fitted effect of over 50% in size
Summary of the method: as §4

[10] = qHTS RealTime-Glo MT Cell Viability Assay in HEK293 cells - 8 hour (AID 1224887)
Summary of the method: as §1

SMILES | Potency [1] | Potency [2] | Potency [3] | Potency [4] | Potency [5] | Potency [6] | Potency [7] | Potency [8] | Potency [9] | Potency [10]
CCOc1ccc(NC(C)=O)cc1 | inactive | inactive | inactive | inactive | inactive | inactive | inactive and 21.9 µM (active) | inactive | inactive | 
CN(N=O)C(=O)N[C@@H]1[C@@H](O)[C@H](O)[C@@H](CO)O[C@@H]1O | inactive | inactive | inactive | inactive | inactive | inactive | inactive | inactive | inactive | 
C1CCC(C(CC2CCCCN2)C2CCCCC2)CC1 (stereo unspecified) |  | 19 µM (active) | inactive | 5.35 µM (active) | 26.8 µM (active) | 8.49 µM (active) | 16.9 µM (active) | 23.9 µM (active) |  | 
C1=CC2C3C=CC(C3)C2C1 (stereo unspecified) | inactive |  | inactive | inactive | 54 µM (active) | inactive | inactive |  | inactive | inactive
CCCCC1(COC(=O)CCC(=O)O)C(=O)N(c2ccccc2)N(c2ccccc2)C1=O | inactive | inactive | inactive | inactive | inactive | inactive | inactive | inactive | inactive | 
Cc1cccc(C)c1 | inactive | inactive | inactive | inactive | inactive | inactive | inactive | inactive | inactive | 
CC(C)C(=O)Nc1ccc([N+](=O)[O-])c(C(F)(F)F)c1 | inactive | inactive | inactive | inactive | inactive | inactive | 17.9 µM (active) and 21.9 µM (active) and 10.7 µM (active) | inactive | inactive | 
CN1CCC[C@H]1c1cccnc1 | inactive | inactive | inactive | inactive | inactive | inactive | inactive | inactive | inactive | 
Nc1c(N=Nc2ccc(-c3ccc(N=Nc4cc(S(=O)(=O)O)c5ccccc5c4N)cc3)cc2)cc(S(=O)(=O)O)c2ccccc12 |  | inactive | inactive | inactive | inactive |  | 43.6 µM (active) | inactive |  | 
C/C=C/C=C/C(=O)O | inactive | inactive | inactive | inactive | inactive | inactive | inactive | inactive | inactive | 
CCCCOC(=O)c1ccc(O)cc1 | inactive | inactive | inactive | inactive | inactive | inactive | 22.1 µM (active) and 19.5 µM (active) | inactive | inactive | 
O=CC(=O)c1ccccc1 | inactive |  | inactive | inactive | inactive | inactive | inactive | inactive | inactive | inactive
Cc1ncc([N+](=O)[O-])n1CCO | inactive | inactive | inactive | inactive | inactive | inactive | inactive | inactive | inactive | 
